From PubChem BioAssay (Tox21)
Results filed as inconclusive are left out. The source made the active and inactive calls. Unless noted, calls follow the shape of the full dose curve.

Tests used:
[1] = Nuclear factor erythroid 2-related factor 2/antioxidant responsive element (Nrf2/ARE) small molecule agonists: qHTS cell viability counter screen in human keratinocytes (AID 1919968; active = well fitted cell-killing curve with a large enough effect in the repeat runs; also: nearly all actives have a fitted effect of over 55% in size)
How it was run: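 Stably transfected HaCaT (KeratinoSens), 1,500/well. Test agents in DMSO were applied for 23 h, 37 C/5% CO2. CellTiter-Fluor was incubated 1 h before the fluorescence read.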

[2] = Nuclear factor erythroid 2-related factor 2/antioxidant responsive element (Nrf2/ARE) small molecule agonists: luciferase reporter gene qHTS assay in human keratinocytes (AID 1919969); also: nearly all actives have a fitted effect of over 35% in size
[3] = biological target: Gonadotropin-releasing hormone receptor (Homo sapiens) (UniProt P30968); experiment: Human gonadotropin-releasing hormone receptor (GnRHR) small molecule agonists, calcium flux assay in GnRHR-HEK293 cells (AID 1920063); also: nearly all actives have a fitted effect of over 35% in size
Sequence of Gonadotropin-releasing hormone receptor (Homo sapiens) (P30968 whole entry, looked up): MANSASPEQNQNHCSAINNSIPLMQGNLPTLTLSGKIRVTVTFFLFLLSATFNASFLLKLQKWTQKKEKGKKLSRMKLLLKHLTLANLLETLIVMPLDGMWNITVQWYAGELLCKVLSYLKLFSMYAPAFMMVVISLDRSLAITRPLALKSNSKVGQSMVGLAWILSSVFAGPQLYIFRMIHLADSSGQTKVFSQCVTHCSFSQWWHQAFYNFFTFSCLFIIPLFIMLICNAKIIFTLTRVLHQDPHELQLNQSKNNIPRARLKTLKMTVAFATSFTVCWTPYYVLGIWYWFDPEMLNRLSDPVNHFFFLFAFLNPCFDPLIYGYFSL
How it was run: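 Stable human GnRHR HEK293 line. 18 h plating, then calcium dye for 1 h at 37 C. Agonist-mode compound addition from DMSO stocks; fluorescence monitored 3 min.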

[4] = G protein-coupled receptor (GPCR) small molecule agonists, calcium flux assay: HEK293 wild type cell line counter screen (AID 1920065)
How it was run: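 Following 18 h incubation at 37 C/5% CO2, plates got calcium dye for 1 h; compounds, ATP or DMSO were then pinned in and fluorescence followed kinetically (480/540 nm).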

[5] = p53 small molecule agonists, cell-based qHTS assay with human liver microsomes (AID 1963577);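 also: p53 response element beta-lactamase reporter cells with liver microsomes plus NADPH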
How it was run: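 HLM-supplemented p53RE-bla reporter assay: 16 h compound exposure at 37 C, microsomes and NADPH each 0.5 mg/mL final, read by fluorescence intensity.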

[6] = p53 small molecule agonists, cell-based qHTS assay with rat liver microsomes (AID 1963578)
How it was run: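 Quantitative HTS of the Tox21 10K library: p53RE-bla cells, rat liver microsomes plus NADPH at 0.5 mg/mL final each, 16 h at 37 C, beta-lactamase fluorescence detection.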

[7] = p53 small molecule agonists, cell-based qHTS assay with human liver microsomes: qHTS cell viability counter screen (AID 1963579); also: nearly all actives have a fitted effect of over 45% in size
How it was run: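 Viability of p53RE-bla cells is measured as CellTiter-Glo luminescence following a 16 h, 37 C incubation with compound, liver microsomes from human donors and NADPH.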

[8] = p53 small molecule agonists, cell-based qHTS assay with rat liver microsomes: qHTS cell viability counter screen (AID 1963580); also: nearly all actives have a fitted effect of over 45% in size
How it was run: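 Cytotoxicity counter screen: intracellular ATP measured by CellTiter-Glo luminescence in the same wells as the beta-lactamase reporter read, on HCT-116 p53RE-bla cells exposed 16 h at 37 C to compounds with rat liver microsomes and NADPH, each 0.5 mg/mL final.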

[9] = p53 small molecule agonists, cell-based qHTS assay: qHTS cell viability counter screen (AID 1963581); also: nearly all actives have a fitted effect of over 45% in size
How it was run: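 qHTS counter screen: 16 h compound exposure at 37 C of p53RE-bla HCT-116 cells (4,000 per well, seeded 5 h prior), cell viability by ATP luminescence.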

[10] = p53 small molecule agonists, cell-based qHTS assay (AID 1963582; active = well fitted activation curve with a large enough effect in the signal ratio in the repeat runs, not every such curve was filed as active; the % refers to the signal ratio)
How it was run: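 Measured: fluorescence from cleaved LiveBLAzer substrate. System: p53RE-bla cells, 16 h compound treatment at 37 C, 2 h substrate step at room temperature.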

[11] = biological target: 5-hydroxytryptamine receptor 2A (Homo sapiens) (UniProt P28223); experiment: 5-hydroxytryptamine receptor 2A (HTR2A) small molecule antagonists, cell-based qHTS assay (AID 1963586); also: nearly all actives have a fitted effect of over 45% in size
Sequence of 5-hydroxytryptamine receptor 2A (Homo sapiens) (P28223 whole entry, looked up): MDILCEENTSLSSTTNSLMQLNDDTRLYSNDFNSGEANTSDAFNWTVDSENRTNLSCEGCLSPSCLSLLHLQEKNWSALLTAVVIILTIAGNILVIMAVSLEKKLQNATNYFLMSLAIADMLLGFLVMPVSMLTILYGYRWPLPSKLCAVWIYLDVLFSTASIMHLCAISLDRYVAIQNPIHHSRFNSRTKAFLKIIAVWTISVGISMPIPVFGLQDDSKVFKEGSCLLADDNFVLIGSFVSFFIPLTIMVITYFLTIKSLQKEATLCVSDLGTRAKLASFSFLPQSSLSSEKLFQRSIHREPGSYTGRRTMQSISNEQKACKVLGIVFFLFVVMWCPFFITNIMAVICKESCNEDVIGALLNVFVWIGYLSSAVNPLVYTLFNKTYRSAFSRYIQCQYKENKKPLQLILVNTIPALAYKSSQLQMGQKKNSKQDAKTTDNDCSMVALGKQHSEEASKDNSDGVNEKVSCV
How it was run: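 CHO cells stably expressing human HTR2A were plated for 18 h at 37 C, then loaded with calcium dye for 1 h. Compounds were preincubated 5 min at room temperature before DOI (4 nM solution) was added. Kinetic fluorescence was read for 3 min.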

[12] = biological target: 5-hydroxytryptamine receptor 2A (Homo sapiens) (UniProt P28223); experiment: 5-hydroxytryptamine receptor 2A (HTR2A) small molecule agonists, cell-based qHTS assay (AID 1963587); also: nearly all actives have a fitted effect of over 30% in size
How it was run: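 CHO cells stably expressing human HTR2A, plated 18 h, loaded with calcium dye 1 h at 37 C. Agonist mode: compounds added and intracellular calcium fluorescence recorded kinetically for 2 min at 1 sec intervals.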

[13] = biological target: Muscarinic acetylcholine receptor M1 (Homo sapiens) (UniProt P11229); experiment: Cholinergic receptor muscarinic 1 (CHRM1) small molecule antagonists, cell-based qHTS assay (AID 1963588); also: nearly all actives have a fitted effect of over 40% in size
Sequence of Muscarinic acetylcholine receptor M1 (Homo sapiens) (P11229 whole entry, looked up): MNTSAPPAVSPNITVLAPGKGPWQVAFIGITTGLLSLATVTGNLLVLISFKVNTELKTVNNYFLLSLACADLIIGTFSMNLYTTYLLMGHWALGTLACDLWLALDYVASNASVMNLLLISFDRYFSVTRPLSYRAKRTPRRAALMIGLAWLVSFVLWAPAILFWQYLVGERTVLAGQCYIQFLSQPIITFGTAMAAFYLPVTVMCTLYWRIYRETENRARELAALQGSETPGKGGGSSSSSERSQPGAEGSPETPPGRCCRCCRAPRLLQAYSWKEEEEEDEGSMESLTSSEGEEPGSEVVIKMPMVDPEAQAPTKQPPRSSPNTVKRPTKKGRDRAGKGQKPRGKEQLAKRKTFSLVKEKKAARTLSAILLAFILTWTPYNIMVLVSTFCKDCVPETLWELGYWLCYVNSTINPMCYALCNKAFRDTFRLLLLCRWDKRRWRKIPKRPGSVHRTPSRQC
How it was run: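 Compounds were tested at 15 concentrations in three independent runs. Dye-loaded CHRM1-CHO cells were exposed 5 min at room temperature before stimulation by acetylcholine added at 50nM. Intracellular calcium was read kinetically on FDSS for 3 min.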

[14] = biological target: Muscarinic acetylcholine receptor M1 (Homo sapiens) (UniProt P11229); experiment: Cholinergic receptor muscarinic 1 (CHRM1) small molecule agonists, cell-based qHTS assay (AID 1963589); also: nearly all actives have a fitted effect of over 35% in size
How it was run: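 Kinetic fluorescence (1 s intervals) of calcium-sensitive dye in human M1 CHO cells after compound addition; cells pre-incubated 18 h at 37 C/5% CO2 and dye-loaded 1 h.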

[15] = cAMP Responsive Elements (CRE) small molecule agonists, cell-based qHTS assay (AID 1963590)
How it was run: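 Test agents in DMSO were incubated 3 h at 37 C/5% CO2 with CRE-bla HEK 293T cells seeded 18 h earlier; LiveBLAzer B/G FRET substrate was added and read after 2 h at room temperature.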

[16] = cAMP Responsive Elements (CRE) small molecule antagonists, cell-based qHTS assay (AID 1963591; active = well fitted inhibition curve with a large enough effect in the signal ratio in the repeat runs, not every such curve was filed as active; the % refers to the signal ratio)
How it was run: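 Reporter line CRE-bla HEK 293T in dialyzed-FBS DMEM; cells preincubated 18 h, treated 3 h with compound plus NKH477 (0.25 uM final); LiveBLAzer FRET, 2 h RT.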

[17] = biological target: Beta-2 adrenergic receptor (Homo sapiens) (UniProt P07550); experiment: Adrenergic beta2 receptor (ADRB2) small molecule antagonists, cell-based qHTS assay (AID 1963592); also: series mostly up to about 92 µM; nearly all actives have a fitted effect of over 50% in size
Sequence of Beta-2 adrenergic receptor (Homo sapiens) (P07550 whole entry, looked up): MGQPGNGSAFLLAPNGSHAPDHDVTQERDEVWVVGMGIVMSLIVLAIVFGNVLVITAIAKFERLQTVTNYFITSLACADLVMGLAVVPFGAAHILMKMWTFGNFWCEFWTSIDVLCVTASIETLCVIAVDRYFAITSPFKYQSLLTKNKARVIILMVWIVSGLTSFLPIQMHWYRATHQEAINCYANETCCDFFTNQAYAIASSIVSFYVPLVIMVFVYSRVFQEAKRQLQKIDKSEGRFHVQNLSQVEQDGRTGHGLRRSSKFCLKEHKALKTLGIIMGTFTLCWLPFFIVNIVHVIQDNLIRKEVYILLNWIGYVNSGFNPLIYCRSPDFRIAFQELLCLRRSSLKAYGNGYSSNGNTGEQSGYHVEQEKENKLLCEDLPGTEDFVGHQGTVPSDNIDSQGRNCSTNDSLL
How it was run: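 Assay format: CHO-ADRB2 cells, 18-20hr seeding at 37C/5% CO2, then compound plus 1nM isoproterenol agonist mix for 0.5hr RT. Homogeneous time-resolved fluorescence cAMP detection after 1hr, expressed as 665/615 nm ratio.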

[18] = biological target: D(2) dopamine receptor (Homo sapiens) (UniProt P14416); experiment: Dopamine D2 receptor (DRD2) small molecule agonists, cell-based qHTS assay (AID 1963594); also: nearly all actives have a fitted effect of over 35% in size
Sequence of D(2) dopamine receptor (Homo sapiens) (P14416 whole entry, looked up): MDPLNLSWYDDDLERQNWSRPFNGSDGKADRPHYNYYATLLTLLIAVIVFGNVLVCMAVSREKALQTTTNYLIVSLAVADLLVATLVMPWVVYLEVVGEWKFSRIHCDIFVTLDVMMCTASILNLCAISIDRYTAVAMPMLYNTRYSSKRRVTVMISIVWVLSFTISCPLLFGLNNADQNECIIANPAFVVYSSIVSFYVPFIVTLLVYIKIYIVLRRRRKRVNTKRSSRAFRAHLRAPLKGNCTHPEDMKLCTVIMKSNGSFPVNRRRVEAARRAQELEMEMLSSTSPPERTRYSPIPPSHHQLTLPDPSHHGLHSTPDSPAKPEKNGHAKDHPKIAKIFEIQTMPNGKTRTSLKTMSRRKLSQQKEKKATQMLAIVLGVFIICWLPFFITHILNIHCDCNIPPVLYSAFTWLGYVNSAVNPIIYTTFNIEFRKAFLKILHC
How it was run: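 HEK293 cells stably expressing human DRD2, pre-treated with PDE inhibitor Ro20-1724 (0.1 mM final) and compound 10 min at room temperature, then stimulated with NKH477 (200nM […]) for 30 min. cAMP read by HTRF (665/620 nm).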

[19] = biological target: Beta-2 adrenergic receptor (Homo sapiens) (UniProt P07550); experiment: Adrenergic beta2 receptor (ADRB2) small molecule agonists, cell-based qHTS assay (AID 1963593);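 also: CHO cells stably overexpressing human ADRB2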
How it was run: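 CHO cells stably over-expressing ADRB2 were plated overnight at 37C, then dosed with compounds plus a stimulation mix containing 100uM IBMX and 25uM Ro-20-1724 for 0.5hr at room temperature. cAMP was measured by HTRF competition, 1hr.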

[20] = biological target: D(2) dopamine receptor (Homo sapiens) (UniProt P14416); experiment: Dopamine D2 receptor (DRD2) small molecule antagonists, cell-based qHTS assay (AID 1963595; active = well fitted inhibition curve with a large enough effect in the signal ratio in the repeat runs, with a control signal flat; the % refers to the signal ratio)
How it was run: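 Antagonist mode in DRD2-HEK293 cells: after compound addition with 0.1 mM Ro20-1724, cells received quinpirole (12 nM) and NKH477 (200 nM) for 30 min at room temperature; HTRF cAMP read after 1 h detection.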

Measured: Potency

CC(C)CC(=O)O
not listed: [19] | [20]
inactive: all other assays above

COCc1ccc(COC)cc1
not listed: [14] | [17]
inactive: all other assays above

CC(C)[C@@H]1CC[C@@H](C)CC1=O
not listed: [19]
inactive: all other assays above

CC(C)OC(=O)C(O)(CC(=O)O)CC(=O)O
not listed: [19]
inactive: all other assays above

COc1ccc(N=[N+]([O-])c2ccc(OC)cc2)cc1
not listed: [19]
inactive: all other assays above

CC(C)c1ccc(C=O)cc1
not listed: [19]
inactive: all other assays above

Cc1ccc(C(C)NC(=O)[C@@H](NC(=O)OC(C)C)C(C)C)cc1 (some centres undefined)
not listed: [15] | [19] | [20]
inactive: all other assays above
